Assay outcomes: PubChem, Sanford-Burnham Center for Chemical Genomics
Neddyl block: blocks human cullin neddylation | P61081+Q13564 | TR-FRET cullin neddylation, biochemical | inhibition, % at 25 µM | 0.58% of 360,000 active; in the data active = inhibition above about 36%
A3A deaminase: blocks human APOBEC3A ssDNA deamination. 0.41% of 330,000 active. recombinant A3A, FAM/TAMRA ssDNA deamination fluorescence. inhibition, % at 20 µM;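 active = at least 40% inhibition at 20 µM here, with at most 30% in a related deaminase screen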
Target sequence (P31941 whole entry, looked up): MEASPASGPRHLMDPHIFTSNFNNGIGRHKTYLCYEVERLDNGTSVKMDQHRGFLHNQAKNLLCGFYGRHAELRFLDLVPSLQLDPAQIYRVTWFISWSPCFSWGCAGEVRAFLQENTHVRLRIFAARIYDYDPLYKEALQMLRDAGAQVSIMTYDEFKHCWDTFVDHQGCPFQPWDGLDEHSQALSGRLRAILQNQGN
A3G deaminase: APOBEC3G (human) deaminase inhibition. 0.28% of 330,000 active. recombinant A3G, ssDNA deamination FAM/TAMRA fluorescence. inhibition, % at 20 µM. Q9HC16;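 active = inhibition of at least 40% at 20 µM, with no more than 30% in the related APOBEC3A deaminase screen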
PfG6PD inh: PfG6PD (Plasmodium falciparum) enzyme inhibition. PfGluPho enzyme, NADPH resazurin-diaphorase fluorescence. inhibition, % at 20 µM. 0.78% of 350,000 active. AID 504690;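 active = inhibition reaching at least a set limit at 20 µM in the primary screen, cut at about 59% in these data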
GC-B act: GC-B (human) receptor activation. HEK293-GC-B cells, CNP EC30, cGMP TR-FRET; 0% at EC30 CNP, 100% saturating CNP. activation, % at 10 µM. 0.11% of 370,000 active;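 active = activation at 10 µM reaching about 35% in either raw or pattern-adjusted values, limit read from the data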
NPR1 activator: GC-A (human) enzyme activation; P16066; HEK293 GC-A cells, cGMP TR-FRET, EC30 ANP; 0% at EC30 ANP, 100% saturating ANP; activation, % at 10 µM; 0.14% of 370,000 active; in the data active = activation above about 40%
A number is an active result; ! = not confirmed by another sample. Shown are actives, neighbours in structure and some others; about 2% of the full set was active somewhere.

CS(=O)(=O)c1sc(C#N)c2c1C(=O)CC(c1ccccc1)C2 (configuration not stated) was read as Neddyl block inactive, A3A deaminase inactive, A3G deaminase inactive, PfG6PD inh inactive, GC-B act 48.4 and NPR1 activator inactive.
For COc1ccc(CCn2c(O)cc3nn(-c4nc5ccccc5s4)c(=O)c-3c2C)cc1 the results were Neddyl block 74.5, A3A deaminase inactive, A3G deaminase inactive, PfG6PD inh inactive, GC-B act inactive and NPR1 activator inactive.
`CCC(=O)NC(=S)NNC(=O)c1ccc(O)cc1` gave Neddyl block inactive, A3A deaminase inactive, A3G deaminase inactive, PfG6PD inh inactive, GC-B act 85.1 and NPR1 activator inactive.
For CC1C(=O)N(Cc2cn(CCC3OCCO3)nn2)CCS(=O)(=O)N1Cc1ccc(-c2ccc(Cl)cc2)cc1 (configuration not stated) the results were Neddyl block inactive, PfG6PD inh inactive, GC-B act inactive and NPR1 activator 49.3.
CCOc1ccc(C2C(C(=O)c3ccc(C)o3)=C(O)C(=O)N2c2nc(C)c(C(=O)OC)s2)cc1 (configuration not stated) was read as Neddyl block inactive, A3A deaminase inactive, A3G deaminase inactive, PfG6PD inh inactive, GC-B act inactive and NPR1 activator 44.
`C[C@@H]1OC(C2CCCCC2)N(C)[C@H]2C[C@H]3c4cc(-c5ccc6c(c5)OCO6)ccc4CCN3C[C@@H]12` (some centres not stated) gave GC-B act inactive and NPR1 activator inactive.
Screening O=C(O)CCc1ccc(-c2ccc(Cl)cc2)o1 returned Neddyl block inactive, A3A deaminase inactive, A3G deaminase inactive, PfG6PD inh inactive, GC-B act inactive and NPR1 activator 45.0.
CC(Sc1ccc2ccccc2n1)C(=O)O (configuration not stated) was read as Neddyl block inactive, A3A deaminase inactive, A3G deaminase inactive, PfG6PD inh inactive, GC-B act inactive and NPR1 activator 48.0!.
O=[N+]([O-])c1cc2c(cc1C=Nc1ccccc1)OCO2 was read as Neddyl block inactive, A3A deaminase inactive, A3G deaminase inactive and PfG6PD inh 86.7.
Screening CC(C)(C)c1ccc(-n2nc(C#N)c(Cl)cc2=O)cc1 returned Neddyl block inactive, A3A deaminase inactive, A3G deaminase inactive, PfG6PD inh inactive, GC-B act 74 and NPR1 activator 69.
COc1ccc(Cn2cc(CN3[C@@H](CC(C)C)COc4cccc(F)c4S3(=O)=O)nn2)cc1 was read as GC-B act inactive and NPR1 activator inactive.
Screening COC(=O)c1c(NC(=O)CN2C(=O)c3ccccc3C2=O)sc(Cc2ccc3c(c2)OCO3)c1C returned Neddyl block inactive, A3A deaminase inactive, A3G deaminase inactive, PfG6PD inh inactive, GC-B act inactive and NPR1 activator inactive.
`COC(=O)C1CN(CCO)CCS(=O)(=O)N1Cc1cccc(Cl)c1` (configuration not stated) gave GC-B act inactive and NPR1 activator inactive.
`Cc1nc2cc(F)ccc2n1C1CCN(C(=O)c2ccc(F)cc2F)CC1` gave Neddyl block inactive, A3A deaminase inactive, A3G deaminase inactive, PfG6PD inh inactive, GC-B act inactive and NPR1 activator inactive.
Screening COc1ccc(CNS(=O)(=O)/C=C/c2ccccc2CNC(=O)OC(C)(C)C)cc1 returned GC-B act inactive and NPR1 activator inactive.
`Oc1c(C=Nc2ccccc2)sc(=S)n1Cc1ccccc1` gave Neddyl block inactive, A3A deaminase inactive, A3G deaminase inactive, PfG6PD inh inactive, GC-B act inactive and NPR1 activator inactive.
COC(=O)[C@]1(CNC(C)=O)CC(=O)N(Cc2ccc(Cl)cc2)[C@@H]1c1ccc(OC)cc1 was read as GC-B act inactive and NPR1 activator inactive.
Screening Cc1cc(=O)oc2cc(NC(=O)C(C)Oc3ccc(F)cc3)ccc12 (configuration not stated) returned Neddyl block 38.7, A3A deaminase inactive, A3G deaminase inactive, PfG6PD inh inactive, GC-B act inactive and NPR1 activator inactive.
`COC(=O)[C@]12C[C@H](CC(=O)NCCc3ccccc3OC)C(=O)N(CCC3=CCCCC3)C1=C[C@H](C(C)C)O[C@@H]2C1CC1` gave GC-B act inactive and NPR1 activator inactive.
For COc1cc(OC)c2ccc(=O)oc2c1C(CC(=O)N1CCCC(C)C1)c1ccc2c(c1)OCO2 (configuration not stated) the results were Neddyl block inactive, A3A deaminase inactive, A3G deaminase inactive, PfG6PD inh inactive, GC-B act inactive and NPR1 activator inactive.
O=c1[nH][nH]c(=S)n1C1CCCCC1 was read as A3A deaminase inactive, A3G deaminase inactive and PfG6PD inh 95.
Screening CCOC(=O)CN1CCc2c(C)nc3c(-c4ccc(OC)c(OC)c4)cnn3c21 returned Neddyl block inactive, A3A deaminase inactive, A3G deaminase inactive, PfG6PD inh inactive, GC-B act inactive and NPR1 activator inactive.
Oc1ccc(-c2nc3cnccn3c2Nc2ccc3c(c2)OCCO3)cc1 was read as Neddyl block inactive, A3A deaminase inactive, A3G deaminase inactive, PfG6PD inh inactive, GC-B act inactive and NPR1 activator 41.
For CC[C@H](C(=O)Nc1ccccc1N1CCCC1)c1ccccc1 the results were GC-B act inactive and NPR1 activator inactive.
CCOC(=O)CSc1cc(-c2ccccc2)nc2ncnn12 was read as Neddyl block inactive, A3A deaminase inactive, A3G deaminase inactive, PfG6PD inh inactive, GC-B act 41.8 and NPR1 activator inactive.
`CCCC[C@H]1C2CC(OC(=O)Nc3cc(C)cc(C)c3)C(C2)[C@H]2CCCCN21` (some centres not stated) gave GC-B act inactive and NPR1 activator inactive.
`COc1ccc(Cl)c2c1[nH]c1nc(SCc3ccccn3)nnc12` gave Neddyl block inactive, A3A deaminase inactive, A3G deaminase inactive, PfG6PD inh inactive, GC-B act inactive and NPR1 activator inactive.
For CCOC(=O)[C@]12CCCCC/C=C\1N(Cc1ccc(OC)cc1)C(=O)[C@H]2CC(=O)NCc1cccc(C(F)(F)F)c1 the results were GC-B act inactive and NPR1 activator inactive.
For Cc1cccc(NC(=O)CSc2nnc(SCc3ccc(Cl)cc3)s2)c1 the results were GC-B act inactive and NPR1 activator inactive.
COc1ccc2oc(C(=O)OCC(=O)N(C)c3ccccc3)c(C)c2c1 was read as Neddyl block 54.6, A3A deaminase inactive, A3G deaminase inactive, PfG6PD inh inactive, GC-B act inactive and NPR1 activator inactive.
Cc1coc2c1C(=O)C(=O)c1c-2ccc2c1CCCC2(C)C was read as Neddyl block inactive, A3A deaminase inactive, A3G deaminase inactive, PfG6PD inh inactive, GC-B act inactive and NPR1 activator inactive.
